The source of these data is PubChem BioAssay AID504333 (National Center for Advancing Translational Sciences (NCATS), 2011).

In all, about 360,000 compounds went through this assay and about 16,000 (4.4%) were called active. Inconclusive results (about 9%) are left out. What follows is part of a selection rich in actives, with near analogues and random picks from the rest. Values without a mark were called inactive. Calls follow the shape of the dose curve; as a rule, active = well fitted inhibition curve with a large enough effect; inconclusive = small, poorly fitted or top-dose-only effect; inactive = no such curve, though single readings can be large or run the other way.
% is scaled to controls: 0 for no effect and ±100 for the full control effect; potency is read from the fitted curve at half-maximal effect.

Sequence of Bromodomain adjacent to zinc finger domain protein 2B (Homo sapiens) (Q9UIF8 whole entry, looked up, the tested form may be a part): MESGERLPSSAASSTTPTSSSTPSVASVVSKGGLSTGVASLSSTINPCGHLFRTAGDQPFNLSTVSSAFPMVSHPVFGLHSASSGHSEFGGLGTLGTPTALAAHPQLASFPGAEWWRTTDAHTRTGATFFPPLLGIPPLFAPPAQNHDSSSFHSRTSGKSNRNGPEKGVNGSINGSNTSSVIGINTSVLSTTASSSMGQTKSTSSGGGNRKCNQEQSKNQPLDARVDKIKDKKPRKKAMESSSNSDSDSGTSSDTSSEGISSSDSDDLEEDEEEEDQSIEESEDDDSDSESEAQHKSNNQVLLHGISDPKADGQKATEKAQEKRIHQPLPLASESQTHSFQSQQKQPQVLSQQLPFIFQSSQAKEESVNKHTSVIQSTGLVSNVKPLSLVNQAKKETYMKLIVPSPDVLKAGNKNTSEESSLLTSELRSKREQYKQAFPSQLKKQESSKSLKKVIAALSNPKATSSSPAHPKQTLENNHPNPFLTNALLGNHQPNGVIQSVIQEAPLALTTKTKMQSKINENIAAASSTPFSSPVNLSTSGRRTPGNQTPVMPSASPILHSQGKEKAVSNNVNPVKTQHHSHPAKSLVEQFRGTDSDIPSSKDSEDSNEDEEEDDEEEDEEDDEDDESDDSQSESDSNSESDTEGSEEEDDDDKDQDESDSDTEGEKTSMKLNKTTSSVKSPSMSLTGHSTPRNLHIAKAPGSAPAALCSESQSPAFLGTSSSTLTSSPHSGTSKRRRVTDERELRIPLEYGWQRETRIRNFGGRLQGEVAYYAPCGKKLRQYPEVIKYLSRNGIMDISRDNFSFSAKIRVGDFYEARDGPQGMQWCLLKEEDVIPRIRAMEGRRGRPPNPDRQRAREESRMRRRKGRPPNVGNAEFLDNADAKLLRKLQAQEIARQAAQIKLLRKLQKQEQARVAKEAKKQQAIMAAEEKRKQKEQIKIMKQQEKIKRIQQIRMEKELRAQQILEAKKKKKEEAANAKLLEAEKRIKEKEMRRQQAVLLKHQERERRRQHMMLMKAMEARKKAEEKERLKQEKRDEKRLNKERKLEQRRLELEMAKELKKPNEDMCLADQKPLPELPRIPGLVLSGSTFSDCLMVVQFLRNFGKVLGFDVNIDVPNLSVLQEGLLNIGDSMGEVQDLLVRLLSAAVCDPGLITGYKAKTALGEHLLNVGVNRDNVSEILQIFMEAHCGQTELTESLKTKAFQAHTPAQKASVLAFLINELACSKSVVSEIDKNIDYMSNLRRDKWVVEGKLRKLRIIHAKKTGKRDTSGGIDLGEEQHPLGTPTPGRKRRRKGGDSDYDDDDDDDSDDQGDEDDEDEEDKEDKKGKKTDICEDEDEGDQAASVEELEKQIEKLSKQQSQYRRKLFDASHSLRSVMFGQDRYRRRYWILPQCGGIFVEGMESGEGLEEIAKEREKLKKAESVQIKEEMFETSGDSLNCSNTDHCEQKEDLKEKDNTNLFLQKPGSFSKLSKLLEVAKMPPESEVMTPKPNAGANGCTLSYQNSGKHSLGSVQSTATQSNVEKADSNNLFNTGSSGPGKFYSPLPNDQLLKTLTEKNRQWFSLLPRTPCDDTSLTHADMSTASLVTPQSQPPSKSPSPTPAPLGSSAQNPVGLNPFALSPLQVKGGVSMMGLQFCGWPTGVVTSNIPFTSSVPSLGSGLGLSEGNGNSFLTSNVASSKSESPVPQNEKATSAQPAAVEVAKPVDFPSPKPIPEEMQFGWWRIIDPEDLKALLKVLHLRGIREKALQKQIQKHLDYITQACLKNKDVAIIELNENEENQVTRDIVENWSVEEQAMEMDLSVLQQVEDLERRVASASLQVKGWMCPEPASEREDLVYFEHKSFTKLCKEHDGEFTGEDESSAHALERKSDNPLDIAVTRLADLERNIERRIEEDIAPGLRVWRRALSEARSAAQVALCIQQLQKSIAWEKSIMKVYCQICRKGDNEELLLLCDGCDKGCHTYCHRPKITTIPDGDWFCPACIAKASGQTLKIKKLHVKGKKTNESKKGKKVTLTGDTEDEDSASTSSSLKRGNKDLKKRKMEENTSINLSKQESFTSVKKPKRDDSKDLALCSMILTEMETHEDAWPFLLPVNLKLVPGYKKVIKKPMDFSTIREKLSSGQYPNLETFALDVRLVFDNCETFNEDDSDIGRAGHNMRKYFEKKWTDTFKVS

This experiment addresses Bromodomain adjacent to zinc finger domain protein 2B (Homo sapiens) (UniProt Q9UIF8). Put plainly: qHTS Assay for Inhibitors of BAZ2B. Also: nearly all actives have a fitted effect of over 60% in size. To be noted: AlphaScreen BAZ2B-H3K14Ac peptide displacement; series mostly up to 114 µM; activity change, negative = inhibition: at the top concentration. The gist of the method: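 Multi-concentration screen (max 110 uM) measuring displacement of acetylated histone H3 peptide from BAZ2B by AlphaScreen, using 50 nM protein, 50 nM peptide and 10 ug/mL streptavidin donor plus Ni-chelate acceptor beads.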
In general terms: In qHTS, concentration-response curves come from the screen itself.
Turning to `COC(=O)c1ccc(NC(=O)CCc2c(C)nc3c(c(C)nn3-c3ccc(C)cc3)c2C)cc1`, the “activity change, negative = inhibition” value is -0.711%.

For the compound `Cc1cc(C)cc(NC(=O)CN2C(=O)c3ccccc3C2=O)c1`, the “activity change, negative = inhibition” value was 5.03%.

Consider `Oc1c(Cl)cc(Cl)c(Cl)c1Cc1c(O)c(Cl)cc(Cl)c1Cl`, for which the Potency was 50.1 µM (active).

As to `COc1ccc(NC(=O)C(c2ccccc2)N2Cc3ccccc3C2=O)cc1` (centres undefined), the “activity change, negative = inhibition” value is -15.6%.

With `O=C(c1cncc(Br)c1)N1CCN(c2ccc([N+](=O)[O-])cc2)CC1`, the “activity change, negative = inhibition” value is 3.58%.

For `CCn1c(-c2cc(OC)ccc2OC)csc1=Nc1c(C)n(C)n(-c2ccccc2)c1=O`, the “activity change, negative = inhibition” value was -32.6%.

With `CCc1ccc2nc(N(CCCN(C)C)C(=O)c3ccc4c(c3)OCCO4)sc2c1`, the “activity change, negative = inhibition” value was 5.24%.

Turning to `CCOC(=O)c1c(/N=C/c2cc(C)ccc2O)sc2c1CCC2`, the Potency is 50.1 µM (active).

As to `CCN(CC)c1ccc(NS(=O)(=O)c2cc(-c3cc(C)no3)ccc2C)c(C)c1`, the Potency was 11.2 µM (active).

`Cc1c(CCC(=O)N[C@@H](CC(C)C)C(=O)O)c(=O)oc2c(C)c3oc4c(c3cc12)CCCC4`: the “activity change, negative = inhibition” value was 2.36%.

On to `O=C(CC(NCc1cccnc1)C(=O)O)Nc1ccc(O)cc1` (centres undefined), for which the “activity change, negative = inhibition” value is -2.04%.

For the compound `CCCCc1nn2c(=O)cc(COC(=O)c3ccccc3NC(=O)C(C)(C)C)nc2s1`, the “activity change, negative = inhibition” value was 1.02%.

On to `Nc1ccc(Nc2cc(O)c3ncccc3c2)cc1`, for which the Potency is 7.08 µM (active).

For the compound `COc1ccccc1CNC(=O)NCc1noc2ccc(C)cc12`, the “activity change, negative = inhibition” value was -0.276%.

Consider `COc1ccc(CCNC(=O)CCc2c(C)nc3c(c(C)nn3-c3ccc(C)c(C)c3)c2C)c(OC)c1OC`, for which the “activity change, negative = inhibition” value is -17%.

With `Cc1ccc(S(=O)(=O)c2c(Nc3cccc(Cl)c3)sc(C(=O)c3ccc4c(c3)OCO4)c2N)cc1`, the “activity change, negative = inhibition” value is -15.3%.

Take `CCc1ccc2oc(-c3ccc(C)c(NC(=O)/C=C/c4ccco4)c3)nc2c1`: the “activity change, negative = inhibition” value was -12.5%.

Take `CC(C)(C)C(=O)OCc1nc(-c2ccc(O)c(O)c2)cs1`: the Potency is 56.2 µM (active).

In the case of `COCCNC(=O)c1ccc2c(c1)N=C(C)c1cc(C)ccc1S2`, the “activity change, negative = inhibition” value is -15.3%.

Consider `Cc1ccc(NC(=O)CCC(=O)N/N=C/c2ccco2)c(C)c1`, for which the “activity change, negative = inhibition” value is -32.8%.

As for `O=C(/C=C/c1ccccc1)N1CCN(Cc2cc(=O)n3nc(-c4ccccc4F)sc3n2)CC1`, the “activity change, negative = inhibition” value was 3.61%.

Consider `COc1ccc(C2=CC(c3ccccc3Cl)n3nc(-c4ccc(Cl)cc4)nc3N2)cc1` (centres undefined), for which the “activity change, negative = inhibition” value is -5.56%.

For `O=[N+]([O-])c1ccccc1OCCCCN1CCCCC1`, the “activity change, negative = inhibition” value was 5.81%.

`N#CC1=C(N)N(c2ccccc2)C2=C(C(=O)CCC2)C1c1ccccc1` (centres undefined): the “activity change, negative = inhibition” value was -3%.

For `CCOc1ccc(C2C(C#N)=C(N)N(N(C)C)C3=C2C(=O)CCC3)cc1` (centres undefined), the “activity change, negative = inhibition” value was -12.8%.

`S=c1[nH]nc(COc2ccccc2)n1-c1ccccc1`: the “activity change, negative = inhibition” value is -0.261%.

As to `Cc1ccc(Cn2c(=O)n(-c3ccc(C)cc3)c(=O)c3c2c2cc(C)ccc2n3C)cc1`, the “activity change, negative = inhibition” value was 2.31%.

In the case of `Cc1[nH]c2ccccc2c1C(c1ccccc1)c1cccs1` (centres undefined), the “activity change, negative = inhibition” value was 1.62%.

On to `CCCC(=O)Nc1ccc2oc(-c3ccc(O)c(Br)c3)nc2c1`, for which the “activity change, negative = inhibition” value was 2.4%.

With `O=C(NCc1ccccc1Cl)C1CCN(S(=O)(=O)c2cccc3nonc23)CC1`, the “activity change, negative = inhibition” value is -4.18%.

Consider `COc1ccc(-c2cn3c(n2)sc2cc(C(=O)Nc4ccccc4F)ccc23)cc1`, for which the “activity change, negative = inhibition” value was -5.78%.

Regarding `CC(Nc1ccc(-c2nc(-c3ccco3)no2)cc1[N+](=O)[O-])c1ccccc1` (centres undefined), the Potency was 79.4 µM (active).

With `CC(C)NC(=O)C1CCC(Cn2c(=O)c3sccc3n(Cc3ccc(F)cc3)c2=O)CC1` (centres undefined), the “activity change, negative = inhibition” value was -5.59%.

For the compound `O=C(NC(=S)Nc1cc(C(F)(F)F)ccc1N1CCOCC1)c1ccc(-c2cccc(Cl)c2)o1`, the “activity change, negative = inhibition” value is -35.6%.

With `CC1=NN(c2ccccc2)C(=O)C1C(=O)c1ccc([N+](=O)[O-])cc1` (centres undefined), the “activity change, negative = inhibition” value is -13.4%.

With `CC(CC(=O)N1CCN(c2ccccc2)CC1)c1ccccc1` (centres undefined), the “activity change, negative = inhibition” value was 2.9%.

As for `C=CS(=O)c1sc(Cl)c(N2CCOCC2)c1[N+](=O)[O-]` (centres undefined), the Potency was 39.8 µM (active).

Regarding `O=C(c1cc2c(s1)CCC2)N1CCN(c2ccccc2)CC1`, the Potency was 56.2 µM (active).

Consider `CCOC(=O)C1CCCN(C(=O)c2ccc3c(c2)sc2nc(-c4ccc(CC)cc4)cn23)C1` (centres undefined), for which the “activity change, negative = inhibition” value was 1.94%.

As to `COc1ccc(S(=O)(=O)N(CC(=O)N/N=C/c2ccccc2C(=O)O)c2ccccc2OC)cc1`, the “activity change, negative = inhibition” value is -4.57%.

As to `Cc1noc(C)c1/C=N/Nc1ccc2ccccc2n1`, the “activity change, negative = inhibition” value is 1.17%.

Consider `CSc1ccc(CCNC(=O)c2cc(C)nc3c2c(C)nn3-c2cccc(F)c2)cc1`, for which the “activity change, negative = inhibition” value was 17.5% [at 57.1 µM].

In the case of `COc1cccc(CNC(=O)Cn2c(=O)c3cccn3c3ccc(F)cc32)c1OC`, the “activity change, negative = inhibition” value was 4.05%.

For the compound `Cc1nc2ccc(S(=O)(=O)N(CC(=O)Nc3ccc(F)cc3)Cc3ccccc3)cc2s1`, the “activity change, negative = inhibition” value was -13%.

With `COc1cc([N+](=O)[O-])ccc1NC(=S)N1CCN(c2ccccn2)CC1`, the “activity change, negative = inhibition” value is -30%.

On to `O=C(CNS(=O)(=O)c1cccs1)N1CCN(c2ccccc2Cl)CC1`, for which the “activity change, negative = inhibition” value was 0.355%.

Consider `C/C=C(/C)C(=O)Nc1cccc(C2=NOC3(C2)C[C@@H](C(N)=O)N(C(=O)C2(C)CC2)C3)c1` (some centres undefined), for which the “activity change, negative = inhibition” value is 5.04%.

Regarding `O=C(O)CCC(=O)N(Cc1cccs1)Cc1cccs1`, the Potency is 56.2 µM (active).

Consider `CCCSc1nc2sc3c(c2c(=O)n1-c1cccc(Br)c1)CC(C)(C)OC3`, for which the “activity change, negative = inhibition” value is 3.93%.

For the compound `Cc1ccc(C)c(CN2C(=O)c3ccccc3S(=O)c3ccc(C(=O)N4CCOCC4)cc32)c1` (centres undefined), the “activity change, negative = inhibition” value is -12.7%.

Take `COc1ccc(-c2nc(CN3CCN(c4ncccn4)CC3)c(C)o2)cc1C`: the “activity change, negative = inhibition” value is -3.56%.

With `O=C(N/N=C/c1ccccc1O)C1CCCC1`, the “activity change, negative = inhibition” value was 12.8%.

Turning to `O=S(=O)(c1ccccc1)c1nc(-c2ccccc2)oc1NCCCN1CCOCC1`, the “activity change, negative = inhibition” value was 1.55%.

`Cn1c(=O)c2c(SCC(=O)NCC3CCCO3)nc(-c3ccccc3F)nc2n(C)c1=O` (centres undefined): the “activity change, negative = inhibition” value is 6.48%.

Take `COc1ccc(-c2cn3c(n2)sc2cc(C(=O)Nc4ccc(F)cc4)ccc23)cc1`: the “activity change, negative = inhibition” value was 1.57%.

Take `O=C(Cn1ccc(=O)[nH]c1=O)Nc1ccc(C(=O)O)c(O)c1`: the “activity change, negative = inhibition” value is -11%.

Take `O=C(CSc1nc2c(c(=O)[nH]1)CN(Cc1ccc3c(c1)OCO3)CC2)Nc1cc(F)ccc1F`: the “activity change, negative = inhibition” value is 0.671%.

Regarding `Cc1ccc(NC2=NC(c3ccccc3)n3c(nc(C)cc3=O)N2)cc1` (centres undefined), the “activity change, negative = inhibition” value was 12.2%.

Regarding `CCOc1ccc(-n2c(O)c(/C=N/Nc3nnc(C)c(=O)[nH]3)c3ccccc3c2=O)cc1`, the Potency is 12.6 µM (active).

Turning to `CCCCOC(=O)/C(C#N)=C/c1ccc(-c2cccc(C(F)(F)F)c2)o1`, the “activity change, negative = inhibition” value was -15.6%.

For `O=C(Nc1cccc2cccnc12)c1cccc(N2C(=O)CCC2=O)c1`, the “activity change, negative = inhibition” value was 2.18%.

For `COc1ccccc1OCC(=O)O/N=C(\N)c1ccccn1`, the “activity change, negative = inhibition” value is -12.8%.

As for `CC(=O)Nc1ccc(Nc2cc(C)nc(Nc3ccc(NC(C)=O)cc3)n2)cc1`, the Potency was 56.2 µM (active).

With `COc1ccc(-n2nnc(-c3nsc(NC(=O)c4ccc(C)c(C)c4)n3)c2C)cc1Cl`, the “activity change, negative = inhibition” value is -1.44%.
